Shown are actives, neighbours in structure and some others; about 2.4% of the full set was active somewhere.
PGE2 EP2 inh – human EP2 receptor antagonists, primary screen, TR-FRET cAMP, C6 glioma cells; 260,000 tested, 0.52% active; inhibition, % at 25 µM; Prostaglandin E2 receptor EP2 subtype (Homo sapiens), P43116; C6 glioma cells expressing human EP2; cells stimulated with saturating PGE2; AID 1422, 2008;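 active = percent inhibition above 40 after rounding to a whole number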;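 note: rat C6 glioma host cells with rolipram phosphodiesterase inhibitor present; the protocol text gives 20 µM as final concentration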
EP2 mod – EP2 receptor modulators, cAMP readout, primary screen, cell-based, HTRF cAMP, PGE2 stimulation; EP2-expressing cells, cAMP HTRF FRET, PGE2 co-stimulation; Prostaglandin E2 receptor EP2 subtype (Homo sapiens), P43116; 260,000 tested, 0.83% active; induction, % at 25 µM;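 active = compounds whose cAMP rise, as percent of the full-agonist control response, exceeds 60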;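 note: rat C6 glioma line stably carrying human EP2 under a CMV promoter; the protocol text gives 20 µM as final concentration; 100% = response of wells given 1 µM PGE2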
Hck Nef HTS – inhibitors of Nef-activated human Hck kinase, primary screen, biochemical, Z-Lyte FRET, 384-well, Hck-YEEI; Recombinant Hck-YEEI plus Nef, Z-Lyte FRET kinase assay; inhibition, % at 20 µM; 220,000 tested, 0.68% active;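 active = Hck-Nef kinase inhibition above about 50%, limit read from the data; inactive = inhibition below that limit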;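 note: 0% = DMSO with Hck plus Nef and 100% = Hck alone without Nef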
p97 inhibitor – inhibitors of human p97 ATPase, primary screen, biochemical | Transitional endoplasmic reticulum ATPase (Homo sapiens), P55072 | recombinant p97 ATPase, Kinase-Glo ATP luminescence, 3 h | inhibition, % at 8 µM | 220,000 tested, 0.42% active | AID 1481, 2009; in the data active = inhibition above about 15%;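 note: 0% = DMSO vehicle and 100% = wells lacking enzyme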
Target sequence (P55072 whole entry, looked up): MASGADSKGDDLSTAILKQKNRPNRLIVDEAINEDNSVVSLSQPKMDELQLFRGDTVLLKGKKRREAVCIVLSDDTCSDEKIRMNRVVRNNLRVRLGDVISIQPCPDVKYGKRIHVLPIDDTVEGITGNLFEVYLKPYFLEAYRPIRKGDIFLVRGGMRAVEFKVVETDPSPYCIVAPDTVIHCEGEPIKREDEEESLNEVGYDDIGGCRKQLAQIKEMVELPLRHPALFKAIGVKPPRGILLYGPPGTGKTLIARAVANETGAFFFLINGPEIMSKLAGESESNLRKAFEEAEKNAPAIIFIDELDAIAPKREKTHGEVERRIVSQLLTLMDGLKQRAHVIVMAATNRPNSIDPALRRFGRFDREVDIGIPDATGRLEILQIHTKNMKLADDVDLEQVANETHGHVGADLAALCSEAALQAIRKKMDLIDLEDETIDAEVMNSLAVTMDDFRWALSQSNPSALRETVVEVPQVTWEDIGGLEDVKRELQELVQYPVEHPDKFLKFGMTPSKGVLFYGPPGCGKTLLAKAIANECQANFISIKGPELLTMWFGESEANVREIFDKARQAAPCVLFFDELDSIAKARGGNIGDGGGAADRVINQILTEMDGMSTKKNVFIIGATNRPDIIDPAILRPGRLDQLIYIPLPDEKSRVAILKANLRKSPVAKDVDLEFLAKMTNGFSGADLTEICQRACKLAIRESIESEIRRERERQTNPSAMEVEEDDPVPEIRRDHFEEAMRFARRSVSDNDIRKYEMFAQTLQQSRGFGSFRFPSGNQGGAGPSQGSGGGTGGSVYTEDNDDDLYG
Arbovirus inh – antivirals against arbovirus infection, primary screen, cell-based, full library, 10K replicate subset; arbovirus infection cell-based antiviral screen; inhibition, % at 10 µM; 200,000 tested, 0.37% active; AID 1251, 2008; in the data active = inhibition above about 30%
EP2 cAMP induct – cAMP induction in EP2, EP4, beta2-AR and parental cells, confirmation, counter-screen for EP2 modulator project, cell-based, five parallel assays, C6 glioma, HEK293. shares compounds with EP2 mod. cAMP HTRF induction; plus low (about EC15) PGE2 agonist. calls only at 20 µM (by protocol). 1,300 tested, 47% active;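 active = cAMP induction above 50% in the main assay while under 30% in all four parallel counter assays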;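 note: rat C6 glioma cells stably expressing human EP2 receptor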
* hit, by the source's call; i = inactive; . = not tested or not shown; + = active, no number; ! = repeats disagree.

SMILES	PGE2 EP2 inh	EP2 mod	Hck Nef HTS	p97 inhibitor	Arbovirus inh	EP2 cAMP induct
CN(Cc1cc(Br)cc(Br)c1O)Cc1c(O)ccc2ccccc12	35.1	62.2*	.	.	.	i
CCC(=O)N(CC)c1nc(-c2cc(OC)ccc2OC)cs1	7.2	77.7*	-6.1	-2.2	-3.6	+
O=C(Nc1ccccc1Oc1ccccc1)c1ccccc1F	5.2	68.1*	-3.0	-3.1	2.7	i
COC(=O)c1ccccc1NC(=O)C(C)Oc1ccccc1 (stereo unspecified)	12.3	52.6	-0.5	-0.1	1.2	i
O=c1[nH]c2ccc(S(=O)(=O)N3CCCCC3)cc2o1	13.4	-31.6	8.4	4.2	3.0	.
CC(=O)N1CCc2c(sc(NC(=O)C3CC3)c2-c2nc3ccccc3s2)C1	10.0	18.8	2.8	-3.4	-12.0	.
CC(=O)OCC(=O)[C@@]12OC(C)(C)O[C@@H]1C[C@H]1[C@H]3CC=C4C[C@@H](O)CC[C@]4(C)[C@@H]3CC[C@@]12C	39.7*	52.3	.	.	.	i
CCOC(=O)c1c(NC(=O)CN2CCCCC2)sc2c1CCN(C(=O)OCC)C2	.	70.5*	6.3	-2.3	-14.7	+
COc1ccc(CN(Cc2ccccn2)C2CC(C)(C)NC(C)(C)C2)cc1OC	13.4	-38.4	.	.	.	.
COCCCn1c(=N)c(C(=O)NCC2CCCO2)cc2c(=O)n3cc(C)ccc3nc21 (stereo unspecified)	12.6	3.6	.	.	.	.
CCCCCn1c(CN2CCN(c3cc(Cl)ccc3C)CC2)nc2c1c(=O)[nH]c(=O)n2C	6.1	78.2*	0.3	4.7	1.2	i
S=c1[nH]nc(-c2ccc(Br)o2)n1Cc1ccccc1	8.2	62.1*	-0.7	-0.6	11.6	i
COC(=O)C1=C(C(C)=O)C(c2ccc(C(C)C)cc2)n2nnnc2N1 (stereo unspecified)	17.4	-7.3	.	.	.	.
COc1ccc(Cn2c(-c3ccc(OC)cc3)nc3ccccc32)cc1	.	66.9*	9.0	-4.0	-18.7	i
CCN1C(=O)/C(=C2/C=CC=CN2C)SC1=S	4.8	75.3*	1.9	4.6	5.6	i
Cc1onc(-c2c(F)cccc2Cl)c1C(=O)OCn1nnc2ccccc2c1=O	7.2	77.3*	1.1	-1.6	4.3	i
CS(=O)(=O)c1cnc2ncnn2c1C1CCCN(C(=O)C2CCCC2)C1 (stereo unspecified)	.	18.9	.	.	.	.
N#Cc1cc2ccccc2nc1SCC(=O)NCCc1c[nH]c2ccccc12	7.0	-41.1	.	.	.	.
CCCCNC(=O)c1c(N)n(/N=C/c2ccccn2)c2nc3ccccc3nc12	.	10.7	49.5	3.1	-3.7	.
O=C(c1ccco1)N(CCC(c1ccccc1)c1ccco1)Cc1ccc(F)cc1 (stereo unspecified)	3.9	69.7*	0.1	1.9	-34.8	+
COc1ccc(C=O)cc1COc1c(F)c(F)cc(F)c1F	14.5	31.3	10.0	-3.7	5.5	.
Cc1ccc(C(C(=O)NC2CCCC2)N(Cc2cccs2)C(=O)c2csnn2)cc1 (stereo unspecified)	9.5	27.1	.	.	.	.
Cc1ccccc1CN(CCCn1ccnc1)Cc1cn[nH]c1C(C)(C)C	4.2	-10.5	.	.	.	.
CCOC(=O)N1CCc2c(sc(NC(=O)Cc3ccccc3)c2C(=O)c2ccc(OC)cc2)C1	14.7	20.5	-4.1	7.2	.	.
C=CCn1c(CNC(=O)c2cccc(Cl)c2)n[nH]c1=S	5.4	10.5	.	.	.	.
SMILES	PGE2 EP2 inh	EP2 mod	Hck Nef HTS	p97 inhibitor	Arbovirus inh	EP2 cAMP induct
O=C(CN1C(=O)[C@H]2CCCN2C(=O)c2ccccc21)Nc1ccc(F)cc1	5.2	16.4	.	.	.	.
CCOC(=O)c1c(NC(=O)c2ccc(N3C(=O)[C@@H]4[C@H](C3=O)[C@H]3C=C[C@@H]4C3)cc2)sc2c1CC(C)CC2 (stereo partly specified)	16.7	54.6	0.1	-0.5	-4.0	i
Cc1ccc2nc(SCC(=O)Nc3nc4ccccc4s3)c(C#N)cc2c1	16.0	-59.1	.	.	.	.
CCOc1cc(Br)cc(/C=C2\SC(N)=NC2=O)c1O	7.7	-75.0	.	.	.	.
O=C(Cn1nc(-c2ccc3c(c2)OCCO3)ccc1=O)Nc1nnc(-c2ccccc2Cl)s1	7.1	-18.8	.	.	.	.
CCCOc1ccc(-c2nnn(CC(=O)NCCc3ccc(OC)c(OC)c3)n2)cc1	12.5	7.9	.	.	.	.
CC(C)CNC(=O)C(=O)NNC(=O)c1ccco1	8.5	56.5	15.4	8.6	-2.2	i
COc1cc(C)c(C(=O)Oc2cc(C)c(C(=O)O)c(O)c2C)c(OC)c1C	7.8	54.6	17.3	-3.9	11.8	i
O=C(Nc1ccccc1-c1nc2ccccc2s1)C1=COCCO1	4.9	73.8*	5.9	1.0	-14.5	i
COC(=O)c1ccc(NC(=O)Cn2nnc(-c3ccncc3)n2)cc1	13.0	-51.4	.	.	.	.
COc1ccc(NC(=O)N(Cc2cc3cc(C)ccc3[nH]c2=O)CC2CCCO2)cc1 (stereo unspecified)	6.6	-47.5	14.0	-1.8	.	.
COc1cc(OC)cc(C(=O)Nc2ccc(N3CCN(S(C)(=O)=O)CC3)cc2)c1	16.9	-36.7	.	.	.	.
Cn1c(=O)c2c(SCc3cccnc3)nc(CC(C)(C)C)nc2n(C)c1=O	6.3	58.8	4.3	-5.9	-19.4	+
Cc1nonc1CC(=O)NC(C)Cn1nc2c(C)cc3ccccc3n2c1=O (stereo unspecified)	3.5	7.4	.	.	.	.
Cc1cc2cc3c(cc2n2c(=O)n(CCN4CCCC4)nc12)OCO3	.	-10.3	.	.	.	.
CCCCOC(=O)CSc1nc(N)c(C#N)c(-c2ccc(OCC)cc2)c1C#N	16.7	73.6*	-1.0	-6.6	18.0	i
O=C(COc1ccccc1)Nc1cc(C(F)(F)F)ccc1N1CCCC1	18.9	78.8*	0.5	-3.5	-1.1	i
Cc1cc2cc3c(cc2nc1SCC(=O)OC(C)C)OCO3	.	68.5*	12.1	0.2	7.2	+
COC(=O)c1nc(NC(=O)C(C)(C)C)n[nH]1	16.3	66.2*	-1.9	-1.7	-0.5	i
Cn1cc(C2=C(c3ccc(Cl)cc3Cl)C(=O)NC2=O)c2ccccc21	6.3	75.4*	.	.	.	+
CC(C)n1cnc2c(N(C)c3cccc(Cl)c3)nc(N(CCO)CCO)nc21	9.1	4.0	23.1	.	.	.
Cc1cc([N+](=O)[O-])c(C)c(Br)c1C	15.1	52.2	.	.	.	i
Cc1cccc2cc(CN(Cc3ccco3)C3(c4nnnn4C4CCCCC4)CCCC3)c(=O)[nH]c12	9.1	42.7	.	.	.	.
Cc1nnc(SCC(=O)N2c3ccccc3C(C)(c3ccccc3)CC2(C)C)s1 (stereo unspecified)	2.1	67.2*	4.6	-3.9	2.8	i
S=c1[nH]nc(C2CCCCC2)n1Cc1ccccc1	9.8	57.7	24.0	4.0	-13.7	i
O=C(N=C1SCC(=O)N1c1ccccc1Cl)c1ccccc1	6.5	67.2*	20.6	6.5	12.3	i
O=C(O)COc1cccc(NC(=O)c2ccccc2)c1	6.8	95.7*	0.2	3.0	-1.0	+

Assay outcomes deposited in PubChem BioAssay by several laboratories.
